The full ranking holds about 16,000 sequences; the median of “rpm ratio (pull-down/input)” is about 0.94, and the highest 2% start at about 1.7. The full list was thinned out, with the highest values kept by preference.

This test addresses T1, MBP-FoxP1dN (Mus musculus, UniProt P58462 326-579).
T1 sequence: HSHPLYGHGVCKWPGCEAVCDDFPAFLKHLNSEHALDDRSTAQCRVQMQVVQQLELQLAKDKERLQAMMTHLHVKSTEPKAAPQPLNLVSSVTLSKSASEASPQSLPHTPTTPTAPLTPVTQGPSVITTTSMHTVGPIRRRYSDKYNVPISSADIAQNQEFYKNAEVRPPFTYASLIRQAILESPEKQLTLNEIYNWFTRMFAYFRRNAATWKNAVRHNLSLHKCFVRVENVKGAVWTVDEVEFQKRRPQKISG
The test is described as follows: PD-seq (MBP pull-down with sequencing); 20 mM Tris-HCl pH 7.5, 100 mM NaCl, 1.5 mM MgCl2, 0.4 uM protein, 0.1 uM dsDNA library, 30 min, room temperature, amylose pull-down; high values mean tight binding. The note with it: protein: recombinant; tags: His6-MBP; chain copies: 2; dsDNA, one strand shown. An outline of the steps:
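Binding is the reads-per-million enrichment of pull-down relative to input, pooled across replicates. For this, 0.4 µM His6-MBP-tagged mouse FoxP3 or FoxP1 fragment lacking the N-terminus, made in E. coli, was incubated with 0.1 µM Klenow-filled double-stranded degenerate DNA library for 30 min at room temperature in Tris pH 7.5 buffer with NaCl and MgCl2. Complexes bound to amylose resin were washed three times before proteinase K released the DNA for PCR barcoding and Illumina sequencing.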
“GATGATTGTTCTCCCAGCTGATGAATTCAGATATTCGAGTAAACAAATTTTCCTAATCTTTCTGTTCAAGCGCCATCTAC”: the binding signal is 1.01 RPM ratio (pull-down/input).
With “GATGATTGTTCTCCCAGCTGATGAATTTGCCTCCTCGAGTAAACAAATTTTCCTAATCTTTCTGTTCAAGCGCCATCTAC”, the binding signal was 0.95 RPM ratio (pull-down/input).
For the sequence “GATGATTGTTCTCCCAGCTGATGAATTGAAAGCCTCGAGTAAACAAATTTTCCTAATCTTTCTGTTCAAGCGCCATCTAC”, the binding signal is 0.795 RPM ratio (pull-down/input).
As to “GATGATTGTTCTCCCAGCTGATGAATTATTATTTTCGAGTAAACAAATTTTCCTAATCTTTCTGTTCAAGCGCCATCTAC”, the binding signal was 3.1 RPM ratio (pull-down/input).
The same measure for “GATGATTGTTCTCCCAGCTGATGAATTCCCTGTTTCGAGTAAACAAATTTTCCTAATCTTTCTGTTCAAGCGCCATCTAC”: 0.907 RPM ratio (pull-down/input); for “GATGATTGTTCTCCCAGCTGATGAATTCGGCCTATCGAGTAAACAAATTTTCCTAATCTTTCTGTTCAAGCGCCATCTAC”: 0.817 RPM ratio (pull-down/input); for “GATGATTGTTCTCCCAGCTGATGAATTAACACGCTCGAGTAAACAAATTTTCCTAATCTTTCTGTTCAAGCGCCATCTAC”: 1.02 RPM ratio (pull-down/input).
On to “GATGATTGTTCTCCCAGCTGATGAATTGAGTTCGTCGAGTAAACAAATTTTCCTAATCTTTCTGTTCAAGCGCCATCTAC”, for which the binding signal was 0.82 RPM ratio (pull-down/input).
As to “GATGATTGTTCTCCCAGCTGATGAATTTGTACTCTCGAGTAAACAAATTTTCCTAATCTTTCTGTTCAAGCGCCATCTAC”, the binding signal was 1.15 RPM ratio (pull-down/input).
Then “GATGATTGTTCTCCCAGCTGATGAATTCTTTGTGTCGAGTAAACAAATTTTCCTAATCTTTCTGTTCAAGCGCCATCTAC”, with 1.06 RPM ratio (pull-down/input); and “GATGATTGTTCTCCCAGCTGATGAATTAGACTTCTCGAGTAAACAAATTTTCCTAATCTTTCTGTTCAAGCGCCATCTAC”, with 0.789 RPM ratio (pull-down/input); and “GATGATTGTTCTCCCAGCTGATGAATTGTTGTTATCGAGTAAACAAATTTTCCTAATCTTTCTGTTCAAGCGCCATCTAC”, with 2.91 RPM ratio (pull-down/input).
Regarding “GATGATTGTTCTCCCAGCTGATGAATTTTGATATTCGAGTAAACAAATTTTCCTAATCTTTCTGTTCAAGCGCCATCTAC”, the binding signal was 1.19 RPM ratio (pull-down/input).
Regarding “GATGATTGTTCTCCCAGCTGATGAATTGAATGTTTCGAGTAAACAAATTTTCCTAATCTTTCTGTTCAAGCGCCATCTAC”, the binding signal was 1.01 RPM ratio (pull-down/input).
As to “GATGATTGTTCTCCCAGCTGATGAATTTTTATTGTCGAGTAAACAAATTTTCCTAATCTTTCTGTTCAAGCGCCATCTAC”, the binding signal is 2.51 RPM ratio (pull-down/input).
For the sequence “GATGATTGTTCTCCCAGCTGATGAATTATTTATTTCGAGTAAACAAATTTTCCTAATCTTTCTGTTCAAGCGCCATCTAC”, the binding signal is 2.06 RPM ratio (pull-down/input).
Take “GATGATTGTTCTCCCAGCTGATGAATTGAATCTGTCGAGTAAACAAATTTTCCTAATCTTTCTGTTCAAGCGCCATCTAC”: the binding signal was 0.897 RPM ratio (pull-down/input).
For the sequence “GATGATTGTTCTCCCAGCTGATGAATTGCGATGCTCGAGTAAACAAATTTTCCTAATCTTTCTGTTCAAGCGCCATCTAC”, the binding signal was 1.2 RPM ratio (pull-down/input).
With “GATGATTGTTCTCCCAGCTGATGAATTCCTAATATCGAGTAAACAAATTTTCCTAATCTTTCTGTTCAAGCGCCATCTAC”, the binding signal is 1.07 RPM ratio (pull-down/input).
As to “GATGATTGTTCTCCCAGCTGATGAATTGCGCTAGTCGAGTAAACAAATTTTCCTAATCTTTCTGTTCAAGCGCCATCTAC”, the binding signal was 1.06 RPM ratio (pull-down/input).
For “GATGATTGTTCTCCCAGCTGATGAATTCGGTAGATCGAGTAAACAAATTTTCCTAATCTTTCTGTTCAAGCGCCATCTAC”, the binding signal was 0.874 RPM ratio (pull-down/input).
As to “GATGATTGTTCTCCCAGCTGATGAATTTGAACTTTCGAGTAAACAAATTTTCCTAATCTTTCTGTTCAAGCGCCATCTAC”, the binding signal was 0.845 RPM ratio (pull-down/input).
With “GATGATTGTTCTCCCAGCTGATGAATTGGTGCCATCGAGTAAACAAATTTTCCTAATCTTTCTGTTCAAGCGCCATCTAC”, the binding signal was 0.972 RPM ratio (pull-down/input).
Turning to “GATGATTGTTCTCCCAGCTGATGAATTGCTATTATCGAGTAAACAAATTTTCCTAATCTTTCTGTTCAAGCGCCATCTAC”, the binding signal was 1.8 RPM ratio (pull-down/input).
As for “GATGATTGTTCTCCCAGCTGATGAATTAGATTGCTCGAGTAAACAAATTTTCCTAATCTTTCTGTTCAAGCGCCATCTAC”, the binding signal is 0.987 RPM ratio (pull-down/input).
For “GATGATTGTTCTCCCAGCTGATGAATTTTTGGTGTCGAGTAAACAAATTTTCCTAATCTTTCTGTTCAAGCGCCATCTAC”, the binding signal is 0.926 RPM ratio (pull-down/input).
For “GATGATTGTTCTCCCAGCTGATGAATTTTACAAATCGAGTAAACAAATTTTCCTAATCTTTCTGTTCAAGCGCCATCTAC”, the binding signal was 1.1 RPM ratio (pull-down/input).
Then “GATGATTGTTCTCCCAGCTGATGAATTTCGCCAGTCGAGTAAACAAATTTTCCTAATCTTTCTGTTCAAGCGCCATCTAC”, with 0.805 RPM ratio (pull-down/input).
The same measure for “GATGATTGTTCTCCCAGCTGATGAATTTTATGTATCGAGTAAACAAATTTTCCTAATCTTTCTGTTCAAGCGCCATCTAC”: 1.71 RPM ratio (pull-down/input); for “GATGATTGTTCTCCCAGCTGATGAATTACTACCATCGAGTAAACAAATTTTCCTAATCTTTCTGTTCAAGCGCCATCTAC”: 1.13 RPM ratio (pull-down/input).
Turning to “GATGATTGTTCTCCCAGCTGATGAATTAGTGTCGTCGAGTAAACAAATTTTCCTAATCTTTCTGTTCAAGCGCCATCTAC”, the binding signal was 0.949 RPM ratio (pull-down/input).
For “GATGATTGTTCTCCCAGCTGATGAATTGGATGTATCGAGTAAACAAATTTTCCTAATCTTTCTGTTCAAGCGCCATCTAC”, the binding signal is 1.1 RPM ratio (pull-down/input).

The values are drawn from article PMC12820563, “FoxP3 forms a head-to-head dimer in vivo and stabilizes its multimerization on adjacent microsatellites”.
